“And” between values parts separate entries of the source, which are not always exact repeats. Equal values may be shown once. The panel holds about 83,000 compounds, 20% with a hit somewhere; the sample as a whole holds those more often.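 A percent growth of 40 corresponds to 60% growth inhibition; 0 means no net growth; -100 means all cells died. Active threshold: below 10.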 The source made the active and inactive calls.

The experiment relates to HL-60(TB) leukemia. In words: NCI-60 one-dose screen, 48 h (100 = growth as untreated, 0 = no growth, -100 = all killed). Conditions: 10 µM unless noted.
For the molecule `CCN(CC)CCCCCCNc1cc(OC)cc2cccnc12`, the growth was -57.3% (active). As for `N#Cc1c(-c2ccccc2)cc(-c2ccccc2)n(CCC(=O)O)c1=O`, the figure is 13.8% (inactive); as for `CC1=C(C#N)C(C)(C)C(C#N)=C(C)N1`, 98.6% (inactive); as for `N#C/C(=C\c1ccc2c(c1)OCO2)n1nnc2cc(F)c(F)cc21`, 38.6% (inactive).

As to `COc1ccc(-c2nocc2-c2cccs2)cc1`, the growth was 115% (inactive).

Turning to `CC1(C)CC[C@]2(C(=O)O)CC[C@]3(C)C(=CC[C@@H]4[C@@]5(C)C/C(=C/O)C(=O)C(C)(C)[C@@H]5CC[C@]43C)[C@@H]2C1`, the growth is 4.77% (active). As for `Cc1ccc(S(=O)(=O)NCCCNc2nccc(-c3c(-c4cccc(F)c4)nc4occn34)n2)cc1`, the figure is 44.8% (inactive). As for `Cc1ccc(F)c(NC(=O)Nc2ccc(-c3cccc4[nH]nc(N)c34)cc2)c1`, the figure is 7.97% (active); as for `Cc1nn(-c2ccccc2)c2nc3nc4c(c(N)c3c(-c3ccc(Cl)cc3)c12)CCCC4`, 104% (inactive); as for `[2H]c1nc(Nc2ncc3cc(C(=O)N(C)C)n(C4CCCC4)c3n2)c([2H])c([2H])c1N1C([2H])([2H])C([2H])([2H])NC([2H])([2H])C1([2H])[2H]`, 14.6% (inactive). As for `COC(=O)c1cc(-c2cccs2)c(C#N)c(N)c1C#N`, the figure is 108% (inactive). Turning to `CCSc1nnc2c3cc(Br)ccc3n(C)c2n1`, the growth is 110% (inactive). The result for `C#Cc1cccc(NC(=O)c2ccccc2NC(=O)CCl)c1` reads 91.6% [8.25 µM] (inactive); that for `FC(F)(F)c1cccc(-c2[nH]ncc2-c2nnnn2-c2ccccc2)c1`, 3.68% (active); that for `CCN(CC)CCCNc1nc(C)cc(Nc2ccc3nc(C)cc(N)c3c2)n1`, 106% (inactive). As for `COc1cccc2c1C(=O)c1c(O)c3c(c(O)c1C2=O)C[C@@](O)(C(=O)CO)C[C@@H]3OC1CC(OC(C)=O)C(OC(C)=O)C(C)O1` (some centres undefined), the figure is -40% (active). The result for `O=C(O)c1ccccc1C(=O)OC1CCCC2CCCC21` (centres undefined) reads 104% (inactive); that for `CC(C)c1ccc(COCc2cc(CN3CCCC3)c(O)c3ncccc23)cc1`, -20.3% (active).

Consider `O=C(CCCn1c2c(sc3ccccc32)c(=O)n2nnc(-c3ccccc3)c12)NCCc1cnc[nH]1`, for which the growth is 82.4% (inactive). As for `CCCCN(CCCC)CCCO`, the figure is 95.5% (inactive); as for `CC(C)(C)c1ccc(S(=O)(=O)N[C@H]2CC[C@H]3[C@@H]4CCc5cc(OS(=O)(=O)O)ccc5[C@H]4CC[C@]23C)cc1`, 19.6% (inactive). The result for `Nc1nc(N)nc(N2CCCCC2)n1` reads 97.9% (inactive); that for `NS(=O)(=O)c1ccc(N2Cc3cc(Cl)ccc3OC3=C2C(=O)N(CC2CCCCC2)C3=O)cc1`, -35.9% (active); that for `O=S(=O)(c1ccccc1)n1cc2c(c1)-c1nc(Nc3ncccn3)sc1CC2`, 66.2% (inactive). On to `O=C(c1ccccc1)c1cc2ccccc2oc1=O`, for which the growth was 64.6% (inactive). As for `O=C1N(Cc2ccccc2Cl)c2ccccc2C12NN=C(c1cccc(Cl)c1)S2` (centres undefined), the figure is 28.7% (inactive); as for `Nc1ncnc2c1c(-c1cccc(Cl)c1)nn2CC(=O)N1CCOCC1`, 101% (inactive). The result for `NC1=NC(c2ccccc2)N=C(Nc2ccccc2)N1` (centres undefined) reads 95.7% (inactive) and 111% (inactive). The result for `CCOC(=O)/C=C/c1cc2cc(-c3csc4ccccc34)ccc2[nH]1` reads 32.1% (inactive); that for `O=C(Nc1ccc(OS(=O)(=O)c2ccc(F)cc2)cc1)C1CCCCCC1`, 56.4% (inactive). For the molecule `C(=C\c1nc2ccccc2s1)/c1ccc(N2CCOCC2)s1`, the growth was 24% (inactive).

Consider `CCCCCCCCCCCCCCCCCCNC(=O)[C@H]1CSC(c2cccs2)N1` (some centres undefined), for which the growth is -67.5% (active). As for `O=[N+]([O-])c1ccccc1N(S(=O)(=O)c1ccccc1)S(=O)(=O)c1ccccc1`, the figure is 5.52% (active) and 108% (inactive); as for `N#CC1=C(N)Oc2cc(N)ccc2C1c1ccc(F)cc1` (centres undefined), 88.9% (inactive). In the case of `COc1ccc(-n2c(-c3ccccc3)c(-c3ccccc3)c3c(SCC(=O)N/N=C/c4ccc(Cl)cc4)ncnc32)cc1`, the growth is 103% (inactive).

In the case of `O=C1/C(=C/c2ccc([N+](=O)[O-])cc2)Oc2ccc(O)cc21`, the growth is 86.1% (inactive).

On to `Cc1ccc(NC(=O)N[C@@H](Cc2cc(F)cc(F)c2)C(=O)N[C@@H]2C(=O)N3CCC[C@H]3C(=O)N3CCOC[C@H]3C(=O)N[C@@H](C)C(=O)N3C[C@H](C)C[C@H]3C(=O)O[C@H]2C)cc1`, for which the growth is 14.5% (inactive). The result for `Oc1ccc(/C=N/N=C2c3ccccc3-c3ccccc32)c(O)c1` reads 71.7% (inactive); that for `CS(=O)(=O)Nc1ccc([N+](=O)[O-])cc1Oc1ccccc1`, 92.9% (inactive).

Values taken from PubChem BioAssay (NCI).
